Laboratory results taken from the OligoGym collection.

target: NEUROD6; experiment: pooled miR-30 sensor sort-seq; sequence = guide strand; conditions: shRNA
Note: reference of the scale not given here.

Sequence | sensor-assay potency score (higher = more potent)
TTTGTCTTAATTAGACAGGGGA | -0.0326
TTTGTTGTCTTTTTTTTCCTAA | -0.154
TAATTCATCTTGCATTGTGAGA | -0.914
TTTTCATCTTCCTCTTCCCTGT | -0.025
TGTCTCCTGAACTTGACCCTTT | -0.00785
TTAAGTTGTCCAGAGCGTCGTT | -0.144

target: NF1; experiment: as above; conditions: shRNA

Sequence | sensor-assay potency score (higher = more potent)
TTGTAGGACAATCAGATGCTAT | -0.838
TAACTGATGAAGAACCAGCAGA | -0.956
TAAAATAGCAATATCATCCCAC | 0.315
TAGCAGTAACTCTTTGTCGTTT | -0.737
TTTGTAGATAGGTAGCACCATA | -1.19
TATTACTGTAGCTTCTATCAGA | -0.358
TACTAAGAAAGTAACAACGTGG | 0.245
TTTGCTTTGAAAACGGTCCTGC | 0.844
TATTCTACCATCTTATTCCTAA | -0.177
TAGAAGGAATATCACATCCTAC | -0.685

target: NFE2L1; experiment: as above; conditions: shRNA

Sequence | sensor-assay potency score (higher = more potent)
TAATTGTCCAGGTCTATGCTCT | -0.487
TTACTCAACACAAGCATTCTAG | 0.0111
TTGAATATTGGGCATCTCCTTT | -0.276
TTATGCTGGAAATGTCTGCTGG | -0.294
TAAGTATCCACGTCCACCCGTA | 0.169
TTAGCAGCTTTGAATATTGGGC | -0.506
TAAGTCTCCACTGACTGGGGGG | -0.685
TTGTCCAGGTCTATGCTCTTGG | -0.582
TTTCGCTTTCTCGCACCCCGTT | -0.883
TTGATGATTTTGTCATTGGTGA | -0.465
TCGTCCGTTCTCATCTCGCAGC | -1.23
TTCCTGTACACTGACCCGCAGT | -0.906

target: NFYC; experiment: as above; conditions: shRNA

Sequence | sensor-assay potency score (higher = more potent)
TAGCATTGGACACACACTCAAC | -0.948
TCTTGGAACAATATCGATGAGA | -0.931
TATTGCATCTTTCTGCTGGAGA | -0.521
TAAGCGGATATACTGCAGCTGG | -0.727
ATCTCTTGGAACAATATCGATG | -1.33
TAATCTTCTTAATACGAGCCAG | -0.951
TAGAGCTGCTGTCCATCTGTGA | -0.297
TTGAGTGCCTGATACAGGCTGG | -0.146
TTGCTGGATCTGGTAGAGCTGC | -1.31
AAATATTGCATCTTTCTGCTGG | 0.522
TTATCTTCTGTGTGAATCCAGG | -0.977
TGTGTTAGTGATGATCTGCTGC | 0.227
